Out of some 2,300 compounds screened, about 790 (34%) were called active. Some of the results follow. Results with a measured potency or affinity are listed apart. Unmarked numbers belong to inactive results. No rule for the calls is given here.
Experiment: THP-1 cell cytotoxicity, dose response, cytotoxicity control for non-replicating M. tuberculosis project (AID 489025)
Conditions: THP-1 cell viability; series mostly up to 40 µM; viability: at the top concentration

Row | Structure (SMILES) | viability [%]
1 | Clc1ccc(SCCCCn2ccnc2)cc1 | 70.5
2 | O=C(O)c1ccc(NS(=O)(=O)/C=C/c2ccccc2)cc1O | 115
3 | Cc1cc(C)cc(NC(=O)COC(=O)CC2CCCC2)c1 | 116
4 | O=C(COc1ccc(Nc2ccccc2)cc1)OCC(=O)N1CCCCC1 | 110
5 | COc1cccc(CC2(CO)CCCN(Cc3sc(N4CCCC4)nc3Cl)C2)c1 (stereo not drawn) | 73.3
6 | O=C(COc1ccc(Cl)cc1)Nc1ccc(Cl)cn1 | 108
7 | CCCc1nnc(-c2ccc(OC)cc2)o1 | 114
8 | c1ccc(-c2n[nH]c(-c3ccccn3)n2)nc1 | 95.7
9 | O=C(COc1ccc(Cl)cc1)Nc1ccccc1Cl | 105
10 | CC(C)(C)OC(=O)NCCc1nnc(S(=O)(=O)Cc2ccc(Cl)cc2Cl)o1 | 112
11 | OCC#CCSc1nnc(-c2ccc(Br)cc2)o1 | 95.2
12 | Cc1cccc(NCc2nnc(-c3ccccc3)o2)c1C | 110
13 | CCOc1ccc(-c2ccc(SCC)nn2)cc1 | 90
14 | O=C(CCSc1ccccn1)c1ccccc1 | 92.2
15 | O=C(NC1CCCC1)c1nc2c(nnn2Cc2cccc(Cl)c2)c(=O)[nH]1 | 74
16 | CC(C)(C)c1ccc(OCCC(=O)OCC(=O)NC2CCCCC2)cc1 | 89.7
17 | CC(C)(C)c1ccc(-c2nc(C#N)c(NCCCn3ccnc3)o2)cc1 | 74.9
18 | N#Cc1nc(-c2cccs2)oc1NCCc1ccccc1 | 86.1
19 | CCOCCOC(=O)COc1ccc2c(-c3ccccc3)cc(=O)oc2c1 | 96.5
20 | CCc1nnc(NC(=O)CN2CCN(Cc3ccc(F)cc3)CC2)s1 | 95.2
21 | Cc1ccc2nc(NC(=O)COC(=O)c3ccc(Br)o3)sc2c1 | 109
22 | CC1CCN(C(=O)COC(=O)CCc2c[nH]c3ccccc23)CC1 | 101
23 | O=C1/C(=C/c2cccs2)COc2ccccc21 | 98.4
24 | COc1ccc2c3c(cccc13)OCC2=O | 94
25 | O=C(c1ccco1)N1CCN(c2ccc(F)cc2)CC1 | 90.3
26 | O=S(=O)(NCc1cccnc1)c1ccc(Cl)c(Cl)c1Cl | 103

Row | Structure (SMILES) | viability [%]
27 | Cc1cc(C=C2C(=O)NC(=S)NC2=O)c(C)n1C1CCCC1 | 89.8
28 | CCCn1nnnc1NCc1ccc(CC)cc1 | 101
29 | CCc1ccc(/C=N/NC(=O)c2ccccn2)cc1 | 81
30 | CCCCCCCC(=O)NNC(=O)c1ccc(F)cc1 | 73
31 | O=C(N/N=C/C=C/c1ccccc1)c1ccccn1 | 110
32 | Cc1ccc(-c2noc(CCCC(=O)Nc3cccnc3)n2)cc1 | 87
33 | CCCCCCCC(=O)N/N=C(/C)c1c(O)cc(C)oc1=O | 88.7
34 | Cc1ccc(NCCC(=O)c2cccs2)cc1 | 105
35 | CCCCn1nnc(NC(=O)COc2ccc(Cl)c(C)c2)n1 | 120
36 | CCCOC(=O)c1ccc(NC(=O)c2ccccc2OC)cc1 | 85.5
37 | CN1CCC(O)(c2ccc(Cl)cc2)C(C(=O)c2ccc(Cl)cc2)C1 (stereo not drawn) | 84.8
38 | CCN(CC)S(=O)(=O)c1ccc(C(=O)OCn2nnc3ccccc3c2=O)cc1 | 122
39 | C/C(=N\NC(=O)c1ccco1)c1cc(Cl)sc1Cl | 99.9
40 | C=C1Cn2c(nnc2-c2ccc(Cl)cc2)S1 | 110
41 | O=C(COc1ccccc1)NC1CCCCC1 | 97.7
42 | O=C(OCn1nnc2ccccc2c1=O)C1CCCCC1 | 119
43 | Cc1ccc2nc(C)c3c(c2c1)COC3 | 90.3
44 | CCOC(=O)COc1ccc2c(c1)C(=O)CC1(CCCCC1)O2 | 87
45 | CCOc1ccc(NC(=O)CCNC(=O)c2ccc(Br)cc2)cc1 | 106
46 | O=C(c1ccc(-c2ccc([N+](=O)[O-])cc2)o1)N1CCN(S(=O)(=O)c2cccs2)CC1 | 79.7
47 | CC1CCN(C(=O)c2ccc(-c3ccccc3Cl)o2)CC1 | 98.6
48 | O=C(COc1cccc2ccccc12)Nc1nc2ccccc2[nH]1 | 85.1
49 | CCCN(Cc1nnc(-c2ccccc2Cl)o1)C(=O)c1cc([N+](=O)[O-])cc([N+](=O)[O-])c1 | 95.2
50 | Cc1ccc(OCC(=O)Nc2ccc([N+](=O)[O-])cc2)cc1 | 116
51 | COc1ccc(CCOC(=O)c2ccc(N)c([N+](=O)[O-])c2)cc1 | 104
52 | COc1ccc(C(=O)COC(=O)COc2ccc(C)c(C)c2)cc1 | 123

Row | Structure (SMILES) | viability [%]
53 | CC(C)CN(Cc1c(O)ccc2ccccc12)CC(C)C | 112
54 | Cn1c(=O)c2c(=O)cc(NNC(=O)CC#N)[nH]c2n(C)c1=O | 96.6
55 | O=C(C/C=N\OCc1ccc([N+](=O)[O-])cc1)Nc1ccccc1 | 101
56 | CN(CC(=O)Nc1ccc(Cl)cc1)C1CCCCC1 | 107
57 | Cc1ccc(CO/N=C/c2c(O)cc(C)oc2=O)cc1 | 107
58 | CS(=O)(=O)Nc1cccc2cccnc12 | 82.3
59 | Cc1cc(C)n2nc(S(=O)(=O)Nc3c(Cl)cccc3Cl)nc2n1 | 117
60 | CCSc1nc(O)c(C2OC(=O)c3c2ccc(OC)c3OC)c(=O)n1-c1ccccc1 (stereo not drawn) | 105
61 | COc1cc(/C=C/c2ccc3c([N+](=O)[O-])cccc3n2)ccc1OCC(=O)O | 109
62 | COc1cc(C=O)ccc1OCCCCOc1ccccc1[N+](=O)[O-] | 110
63 | C=CCN(CC=C)CC(=O)Nc1ccc(S(N)(=O)=O)cc1 | 97.7
64 | O=C(OCc1ccc([N+](=O)[O-])cc1)c1ccc2ccccc2n1 | 115
65 | N#CC(C(=O)Nc1ccccc1)=C1Nc2ccccc2N1 | 84.1
66 | CSCCC(=O)N1CCCC(CNC(=O)c2ccc(-c3ccccc3)cc2)C1 (stereo not drawn) | 76.2
67 | Cc1[nH]n(S(=O)(=O)Cc2ccccc2)c(=O)c1N=Nc1ccccc1Cl | 117
68 | O=C(NN=C(Cc1ccccc1)Cc1ccccc1)c1ccncc1 | 105
69 | O=C(N/N=C/C=C/c1ccccc1)c1ccncc1 | 101
70 | CN1/C(=C\C=N\NC(=O)c2cccnc2)C(C)(C)c2ccccc21 | 103
71 | CCOC(=O)N1CCC(NC(=O)C2CCN(c3nc(-c4ccc(OC)cc4)no3)CC2)CC1 | 89.9
72 | CCOC(=O)C1CCCN(Cc2nc(Cc3ccccc3Cl)no2)C1 (stereo not drawn) | 105
73 | CCCNC(=O)OCC12CC3CC(CC(C3)C1)C2 | 94.7
74 | O=C(CCCOc1ccccc1)OCn1nnc2ccccc2c1=O | 97.9
75 | COc1ccccc1N1CCN(C(=O)CCn2c(=O)[nH]c3ccsc3c2=O)CC1 | 92.4
76 | Cc1ccc(C(=O)COC(=O)c2cccs2)cc1 | 107
77 | Cc1ccc(C(=O)CCC2CCCC2=O)cc1 (stereo not drawn) | 116
78 | COc1ccc(-c2[nH]ncc2CN2CCCCCCC2)c(OC)c1 | 92.9
